ALDH1A1 inh = ALDH1A1 (human) enzyme inhibition; P00352; Purified ALDH1A1, NADH fluorescence, propionaldehyde substrate; Potency, µM (series often up to 75.3 µM), inactives show at the highest dose activity, negative = inhibition, hits mostly inhibitors; 220,000 compounds, 7.3% hits;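 note: plate controls were no enzyme wells and a reference inhibitor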
Target sequence (P00352 whole entry, looked up): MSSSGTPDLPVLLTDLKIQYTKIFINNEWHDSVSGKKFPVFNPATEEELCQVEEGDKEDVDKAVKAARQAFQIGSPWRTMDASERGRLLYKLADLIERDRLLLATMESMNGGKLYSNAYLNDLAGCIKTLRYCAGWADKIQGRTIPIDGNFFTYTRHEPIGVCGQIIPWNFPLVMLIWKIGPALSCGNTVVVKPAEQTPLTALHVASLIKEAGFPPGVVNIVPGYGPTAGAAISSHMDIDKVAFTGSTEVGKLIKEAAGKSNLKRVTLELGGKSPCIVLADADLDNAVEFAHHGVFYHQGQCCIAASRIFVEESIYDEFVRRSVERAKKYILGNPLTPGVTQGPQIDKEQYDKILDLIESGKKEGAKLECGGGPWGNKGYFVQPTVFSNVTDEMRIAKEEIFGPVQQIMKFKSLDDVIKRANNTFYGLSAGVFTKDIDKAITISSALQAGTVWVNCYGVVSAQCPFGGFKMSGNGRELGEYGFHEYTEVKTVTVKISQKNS
LMNA splice mod = LMNA splicing modulation; Potency, µM (doses to about 46.1 µM), inactives show at the highest dose ratio change, negative = inhibition, usual class: inhibitors; 200,000 compounds, 0.01% hits; HeLa LMNA splicing GFP/RFP minigene ratio, 48 h; active = well fitted inhibition curve with a large enough effect in the signal ratio, with a control signal flat, not every such curve was filed as active; inconclusive = small, poorly fitted or top-dose-only effect, or effect the other way, or a change in a side signal; the % refers to the signal ratio
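S3 HeLa cells stably expressing lamin A-EGFP splicing minigene plus DsRed2, 600 cells/well, 48 h compound exposure at 37C. Laser-scanning cytometry; analysed as GFP (500-530 nm)/RFP (575-640 nm) total intensity ratio; 0.5% DMSO vehicle.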
IMPase Li cell = cell-permeable IMPase inhibitors with lithium potentiation | CHO-M1 cells, IP1 TR-FRET (IP-One), carbachol + lithium | Potency, µM (doses to about 59.4 µM), for inactives: top-dose activity, negative = IMPase inhibition, hits mostly inhibitors | 210,000 compounds, 0.35% hits | AID 1457; active = well fitted curve in the direction sought with a large enough effect; inconclusive = small, poorly fitted or top-dose-only effect, or another doubt; inactive = no such curve, though single readings can be large; an effect the other way counts as inactive or inconclusive;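 note: IP1 builds up when IMPase is blocked and the TR-FRET signal falls; plate controls were basal vehicle for no effect and high inhibitor control for full effect; nearly all actives have a fitted effect of over 50% in size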
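CHO cells stably expressing M1 receptor (2000/well) were cultured 16–30 h, then exposed to compounds with a small lithium addition for 30 min at 37C. IP1 was measured by TR-FRET competition; AC50 from Hill fits.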
KinaseGlo FLuc = Kinase-Glo luciferase inhibition (counter-screen). Q27757. Kinase-Glo luciferase, ATP luminescence, 8 min. Potency, µM (series often up to 38.3 µM), without a hit: top-dose activity change, negative = inhibition, most hits filed as inhibitors. 200,000 compounds, 0.28% hits. AID 1379; active = well fitted curve in the direction sought with a large enough effect; inconclusive = small, poorly fitted or top-dose-only effect, or another doubt; inactive = no such curve, though single readings can be large; an effect the other way counts as inactive or inconclusive; note: nearly all actives have a fitted effect of over 60% in size
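Recombinant Kinase-Glo luciferase, 10 uM ATP (linear range), luciferin; imidazole pH 7.2 / KCl / MgCl2 / Tween / BSA buffer; 8 min RT; luminescence.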
HPGD block = blocks human HPGD enzyme activity; P15428; 150,000 compounds, 4.3% hits; purified HPGD, NADH fluorescence kinetic, PGE2 substrate; Potency, µM, for the others: at the highest dose activity change, negative = inhibition, most hits filed as inhibitors
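20 nM HPGD preincubated 15 min at room temperature with compound in 50 mM Tris-HCl pH 8, 0.01% Tween 20. Started with 1 mM NAD+ and 30 uM prostaglandin E2; NADH fluorescence (360/450 nm) read 5 times over 30-s intervals, last minus first.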
Numbers without * were called inactive; [ ] = remark or other dose. Shown are actives, neighbours in structure and some others; about 9% of the full set was active somewhere. Unless noted, calls come from the whole dose curve; as a rule, active = well fitted inhibition curve with a large enough effect (not every such curve was filed as active); inconclusive = small, poorly fitted or top-dose-only effect, or another doubt; inactive = no such curve, though single readings can be large or run the other way. Unless noted, % is set by controls: 0 for no effect and ±100 for the full control effect; potency is the fitted concentration of half-maximal effect.

What do the screens show for `Nc1scc2c(C(=O)N/N=C/c3ccc(Cl)cc3)nn(-c3ccccc3)c(=O)c12`?
ALDH1A1 inh: 10µM*; LMNA splice mod: -8%; IMPase Li cell: 10%[38.3 µM]; KinaseGlo FLuc: 4%; HPGD block: 14µM*

How did CCCNC(=S)NCCN1CCCCC1 do in these assays?
ALDH1A1 inh: 35µM*; LMNA splice mod: -3%; IMPase Li cell: 9%; KinaseGlo FLuc: -2%; HPGD block: 5%

What do the screens show for `O=C(c1ccc2c(Cl)c3c(nc2c1)CCCC3)N1CCN(c2ccc(F)cc2)CC1`?
ALDH1A1 inh: -7%; LMNA splice mod: inconclusive; IMPase Li cell: 19%; KinaseGlo FLuc: 0%; HPGD block: -13%

Results for COc1cccc(C2=CC(c3ccc(OC)c(OC)c3)NC(=S)N2)c1 (stereo not given) ?
ALDH1A1 inh: 14µM*

How did COc1ccc2nc(NC(=O)c3cccc(OCc4c(C)noc4C)c3)sc2c1 do in these assays?
ALDH1A1 inh: inconclusive; LMNA splice mod: inconclusive; IMPase Li cell: inconclusive; KinaseGlo FLuc: -9%; HPGD block: inconclusive

Results for Cc1ccc(NC(=O)CCCn2c(=O)c3cccn3c3ccccc32)cc1C ?
LMNA splice mod: -15%[46 µM]

How did Cc1onc(-c2c(F)cccc2Cl)c1C(=O)OCn1nnc2ccccc2c1=O do in these assays?
ALDH1A1 inh: -3%; LMNA splice mod: inconclusive; IMPase Li cell: 19%; KinaseGlo FLuc: 1%; HPGD block: 13µM*

What do the screens show for `CC1CC(C)CN(C(=O)CCc2ccccc2)C1` (stereo not given)?
ALDH1A1 inh: 1%; LMNA splice mod: inconclusive; IMPase Li cell: 4%; KinaseGlo FLuc: 1%

How did CCN(CC)C(=O)c1sc(NC(=O)c2ccc(Br)o2)c(C(=O)OC)c1C do in these assays?
ALDH1A1 inh: inconclusive; LMNA splice mod: 16%; IMPase Li cell: 31%[38.3 µM]; KinaseGlo FLuc: -4%; HPGD block: 16µM*

How did CCOC(=O)Cn1c(=O)n(Cc2ccco2)c(=O)c2ccc(C(=O)NCCc3ccccc3)cc21 do in these assays?
ALDH1A1 inh: 4µM*; LMNA splice mod: 9%; IMPase Li cell: 15%[38.3 µM]; KinaseGlo FLuc: -4%; HPGD block: -12%

How did CCc1ccccc1NC(=O)COCc1cc(-c2ccco2)on1 do in these assays?
LMNA splice mod: -2%[46 µM]

Results for Cc1ccc(C(=O)N2CCCC(c3ccc(Cl)cc3)=N2)cc1 ?
ALDH1A1 inh: 13µM*; LMNA splice mod: -8%[9.22 µM]; IMPase Li cell: 5%; KinaseGlo FLuc: -1%

What do the screens show for `O=C(c1ccc(-c2ccccc2)cc1)N1CCN(C(=O)c2ccco2)CC1`?
ALDH1A1 inh: inconclusive; LMNA splice mod: inconclusive; IMPase Li cell: -6%[38.3 µM]; KinaseGlo FLuc: -3%; HPGD block: -12%

How did O=C(CCN1C(=O)C2C3C=CC(C3)C2C1=O)N1CCN(c2ccc(F)cc2)CC1 (stereo not given) do in these assays?
ALDH1A1 inh: inconclusive; LMNA splice mod: 1%; IMPase Li cell: 1%[38.3 µM]; KinaseGlo FLuc: 0%; HPGD block: 0%

How did Cc1cc(C)nc(SCCC(=O)Nc2ccccc2Cl)n1 do in these assays?
ALDH1A1 inh: -3%; IMPase Li cell: 2%; KinaseGlo FLuc: 1%

How did O=C(COc1ccc(Cl)cc1Cl)NC(=S)N1CCCc2ccccc21 do in these assays?
ALDH1A1 inh: 7.5µM*; LMNA splice mod: inconclusive; IMPase Li cell: -95%[38.3 µM]; KinaseGlo FLuc: 2%; HPGD block: 22µM*

What do the screens show for `COc1ccc2nc(NC(=S)NC(=O)c3ccco3)sc2c1`?
ALDH1A1 inh: inconclusive; LMNA splice mod: inconclusive; IMPase Li cell: -7%; KinaseGlo FLuc: -3%

What do the screens show for `CN(C)Cc1ccccc1-c1ccc2ncnc(NC3CCNCC3)c2c1`?
ALDH1A1 inh: 7%; LMNA splice mod: -3%; IMPase Li cell: -10%; KinaseGlo FLuc: -2%; HPGD block: -9%

Results for CCOC(=O)c1ccc(COC(=O)c2cc3ccccc3oc2=O)o1 ?
ALDH1A1 inh: inconclusive; LMNA splice mod: 12%; IMPase Li cell: 16%[38.3 µM]; KinaseGlo FLuc: 1%; HPGD block: -17%

How did O=C(O)C=Cc1ccc(Cn2ccnc2)cc1 do in these assays?
ALDH1A1 inh: -37%; IMPase Li cell: 3%; KinaseGlo FLuc: 1%; HPGD block: -11%

Source: PubChem (National Center for Advancing Translational Sciences (NCATS))
